{
  "source": "PubChem BioAssay (Tox21)",
  "note": "Unmarked numbers belong to inactive results. Calls follow the shape of the dose curve; as a rule, active = well fitted inhibition curve with a large enough effect in the repeat runs (not every such curve was filed as active); inconclusive = weak or mixed curves; inactive = flat fitted curve, though single readings scatter. % is scaled to controls: 0 for no effect and ±100 for the full control effect.",
  "data": [
    {"target": "Thyrotropin-releasing hormone receptor (Homo sapiens) (UniProt P34981)", "sequence (P34981 whole entry, looked up)": "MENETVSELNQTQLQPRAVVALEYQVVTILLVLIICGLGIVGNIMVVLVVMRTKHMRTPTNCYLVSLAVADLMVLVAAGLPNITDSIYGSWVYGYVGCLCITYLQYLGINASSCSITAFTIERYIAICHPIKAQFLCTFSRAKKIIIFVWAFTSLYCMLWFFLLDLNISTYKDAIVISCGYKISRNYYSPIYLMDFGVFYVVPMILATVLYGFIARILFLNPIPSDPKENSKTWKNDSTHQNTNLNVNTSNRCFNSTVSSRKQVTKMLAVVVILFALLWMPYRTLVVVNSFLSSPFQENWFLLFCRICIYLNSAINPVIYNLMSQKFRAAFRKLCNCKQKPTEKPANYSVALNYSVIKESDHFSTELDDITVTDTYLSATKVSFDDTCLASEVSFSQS", "experiment": "qHTS assay to identify small molecule antagonists of the thyrotropin-releasing hormone receptor (TRHR) signaling pathway (AID 1346877)", "settings": "TRHR-HEK293, TRH-induced calcium fluorescence, antagonist mode; series mostly up to 51.3 µM; activity, negative = inhibition: at the top concentration", "source_text": "National Center for Advancing Translational Sciences [NCATS]\nNIH Chemical Genomics Center [NCGC]\nU.S. Environmental Protection Agency [EPA]\nNational Institutes of Environmental Health Sciences [NIEHS]\nNational Toxicology Program [NTP]\nU.S. Food and Drug Administration [FDA]\nThyrotropin-releasing hormone (TRH) receptor (TRHR) is a G-protein-coupled receptor which binds the tripeptide thyrotropin releasing hormone. TRHR is found in the brain and, when bound by TRH, acts (through phospholipase C) to increase intracellular inositol trisphosphate. It plays a crucial role in the anterior pituitary where it controls the synthesis and secretion of thyroid stimulating hormone and prolactin. The TRHR-Hek293 assay is a cell-based assay, and it has the potential to screen G protein-coupled receptors. A compound/drug can either activate (agonist) or suppress (antagonist) GPCRs that can be monitored by levels of intracellular calcium. In this assay, the Tox21 10K compound library was screened to identify potential TRHR antagonists.\nTox21 Assay Protocol Summary:\nThe TRHR-Hek293 cells were dispensed at 1500cells/4uL/well in 1536-well black-clear bottom plates using a Multidrop dispenser. After the assay plates were incubated at a 37 C/5% CO2 incubator for 18 hours, 4 uL of Dye-Loading Solution was added to each well. The plates were incubated at 37 C for 2 hours. For agonist mode, 23 nL of compounds dissolved in DMSO, positive controls or DMSO only was transferred to the assay plate by a pin tool. The fluorescence intensity in the plates was measured using FDSS 7000EX kinetic plate reader for 3 min at 1 sec intervals. For antagonist mode, 23 nL of compounds dissolved in DMSO, positive controls or DMSO only was transferred to the assay plate by a pin tool. After 5 min incubation at room temperature, 1 uL of TRH was added on the top of the cell/compound mixtures to achieve a final agonist concentration of 1 nM. The fluorescence intensity in the plates was measured using FDSS 7000EX kinetic plate reader for 3 min at 1 sec intervals. Each test compound was measured at 15 concentrations and in triplicates.", "values": [
      {"smiles": "Cc1ncc(CO)c(C=O)c1O", "activity, negative = inhibition": "-1.63% [at 23.6 µM]"},
      {"smiles": "CCCCc1nc2cccnc2n1Cc1ccc(-c2ccccc2-c2nnn[nH]2)cc1", "activity, negative = inhibition": "-7.8%"},
      {"smiles": "Cc1cc(N)c2cc(NC(=O)Nc3ccc4nc(C)cc(N)c4c3)ccc2n1", "activity, negative = inhibition": "0.992% [at 23.6 µM]"},
      {"smiles": "CCC(C)c1cc(C(C)(C)C)c(O)c(C(C)(C)C)c1", "note": "(stereo not given)", "activity, negative = inhibition": "0.67%"},
      {"smiles": "Cc1ccc(N=Nc2c(O)c(C(=O)O)cc3ccccc23)c(S(=O)(=O)O)c1", "activity, negative = inhibition": "-0.205% [at 23.6 µM]"},
      {"smiles": "C[Si](C)(CCCN)O[Si](C)(C)CCCN", "activity, negative = inhibition": "-6.45%"},
      {"smiles": "CC(CSC(=O)c1ccccc1)C(=O)N1C[C@@H](Sc2ccccc2)C[C@H]1C(=O)O", "note": "(stereo not given in full)", "activity, negative = inhibition": "-5.47% [at 10.5 µM]"},
      {"smiles": "CCCCCCCC/C=C\\CCCCCCCC(=O)OCC", "activity, negative = inhibition": "-0.707%"},
      {"smiles": "NCC(=O)O", "activity, negative = inhibition": "-3.84% [at 10.5 µM]"},
      {"smiles": "CC(COCCO)OCCO", "note": "(stereo not given)", "activity, negative = inhibition": "2.85%"},
      {"smiles": "C=C(C)C(=O)OCC", "activity, negative = inhibition": "-4.56%"},
      {"smiles": "CN(C)CCN(Cc1ccsc1)c1ccccn1", "activity, negative = inhibition": "1.03% [at 23.6 µM]"},
      {"smiles": "COc1cccc(N(C)C(=S)Oc2ccc3c(c2)CCCC3)n1", "activity, negative = inhibition": "-5.13% [at 23.6 µM]"},
      {"smiles": "Nc1cccc([N+](=O)[O-])c1", "activity, negative = inhibition": "-1.81%"},
      {"smiles": "CNCCCCOc1ccccc1Cc1ccccc1", "activity, negative = inhibition": "5.05% [at 23.6 µM]"},
      {"smiles": "CC(C)Cc1ccc(C(C)C(=O)OCc2ccccn2)cc1", "note": "(stereo not given)", "activity, negative = inhibition": "2.93% [at 23.6 µM]"},
      {"smiles": "CCOCC(O)COc1ccc(NC(=O)CC[S+](C)C)cc1", "note": "(stereo not given)", "activity, negative = inhibition": "-4.45% [at 23.6 µM]"},
      {"smiles": "c1ccc(C(O[C@H]2CCCN(CCc3ccc4c(c3)OCO4)C2)c2ccccc2)cc1", "activity, negative = inhibition": "-3.37% [at 23.6 µM]"},
      {"smiles": "CN(C)c1ccc(/C=C/c2ccc([N+](=O)[O-])cc2)cc1", "activity, negative = inhibition": "-0.61% [at 4.65 µM]"},
      {"smiles": "C[N+]1(C)CCC(OC(=O)C(O)(c2ccccc2)C2CCCC2)C1", "note": "(stereo not given)", "activity, negative = inhibition": "3.55% [at 23.6 µM]"},
      {"smiles": "CCOC(=O)Cc1cccc2ccccc12", "activity, negative = inhibition": "-5.54%"},
      {"smiles": "Nc1ncn([C@H]2C[C@H](O)[C@@H](CO)O2)c(=O)n1", "activity, negative = inhibition": "5.76% [at 23.6 µM]"},
      {"smiles": "C=CCOC(=O)CCC1CCCCC1", "activity, negative = inhibition": "2.78%"},
      {"smiles": "CCC(C)O", "note": "(stereo not given)", "activity, negative = inhibition": "1.6%"},
      {"smiles": "CCCCC/C=C\\C/C=C\\CCCCCCCC(=O)NC(C)c1ccccc1", "note": "(stereo not given)", "activity, negative = inhibition": "2.67% [at 23.6 µM]"},
      {"smiles": "O=C(O)c1ccccc1Cl", "activity, negative = inhibition": "-4.43%"},
      {"smiles": "COc1cc(C(=O)OCCCN2CCCN(CCCOC(=O)c3cc(OC)c(OC)c(OC)c3)CC2)cc(OC)c1OC", "activity, negative = inhibition": "1.81% [at 23.6 µM]"},
      {"smiles": "COS(=O)(=O)C(F)(F)F", "activity, negative = inhibition": "0.902%"},
      {"smiles": "CCCCc1ncc(/C=C(\\Cc2cccs2)C(=O)O)n1Cc1ccc(C(=O)O)cc1", "activity, negative = inhibition": "-3.31% [at 23.6 µM]"},
      {"smiles": "CCC(=O)O[C@]1(C(=O)CCl)[C@@H](C)C[C@H]2[C@@H]3CCC4=CC(=O)C=C[C@]4(C)[C@@]3(F)[C@@H](O)C[C@@]21C", "activity, negative = inhibition": "1.4% [at 23.6 µM]"},
      {"smiles": "CN(C)CCCN1c2ccccc2Sc2ccccc21", "activity, negative = inhibition": "-3.73% [at 23.6 µM]"},
      {"smiles": "COC(C)(C)CCO", "activity, negative = inhibition": "3.72%"},
      {"smiles": "CCN(CC)CCNC(=O)c1cc(Br)c(N)cc1OC", "activity, negative = inhibition": "5.16% [at 23.6 µM]"},
      {"smiles": "CCCCCCCCCCCCCCCCCCOS(=O)(=O)O", "activity, negative = inhibition": "-27.1%"},
      {"smiles": "O=C(Cl)c1cc(C(=O)Cl)cc(C(=O)Cl)c1", "activity, negative = inhibition": "-1.27%"},
      {"smiles": "c1ccc(-c2ccccn2)nc1", "activity, negative = inhibition": "3.37%"},
      {"smiles": "CCN(CC)c1ccc(C(=C2C=CC(=[N+](CC)CC)C=C2)c2cc(S(=O)(=O)O)ccc2S(=O)(=O)[O-])cc1", "activity, negative = inhibition": "-0.659% [at 23.6 µM]"},
      {"smiles": "COc1cc2nc(N(C)CCCNC(=O)C3CCCO3)nc(N)c2cc1OC", "note": "(stereo not given)", "activity, negative = inhibition": "-9.5% [at 23.6 µM]"},
      {"smiles": "C#CCN(C)CCCOc1ccc(Cl)cc1Cl", "activity, negative = inhibition": "-1.82% [at 23.6 µM]"},
      {"smiles": "ClCCOCCOCCCl", "activity, negative = inhibition": "1%"}
    ]}
  ]
}
